Screens deposited in PubChem BioAssay by several laboratories.
CYP2C19 inhib – blockers of cytochrome P450 2C19 activity – biochemical, luminescence, ADME assay, primary screen | P33261 | inhibition, % at 5 µM | CYP2C19 Supersomes, luciferin-H EGE luminescence, 30 min | AID 778, 2007 | 96,000 tested, 21% active;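 active means CYP2C19 inhibition above a set limit at 5 µM in the primary screen, cut at about 50% in these data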
Target sequence (P33261 whole entry, looked up): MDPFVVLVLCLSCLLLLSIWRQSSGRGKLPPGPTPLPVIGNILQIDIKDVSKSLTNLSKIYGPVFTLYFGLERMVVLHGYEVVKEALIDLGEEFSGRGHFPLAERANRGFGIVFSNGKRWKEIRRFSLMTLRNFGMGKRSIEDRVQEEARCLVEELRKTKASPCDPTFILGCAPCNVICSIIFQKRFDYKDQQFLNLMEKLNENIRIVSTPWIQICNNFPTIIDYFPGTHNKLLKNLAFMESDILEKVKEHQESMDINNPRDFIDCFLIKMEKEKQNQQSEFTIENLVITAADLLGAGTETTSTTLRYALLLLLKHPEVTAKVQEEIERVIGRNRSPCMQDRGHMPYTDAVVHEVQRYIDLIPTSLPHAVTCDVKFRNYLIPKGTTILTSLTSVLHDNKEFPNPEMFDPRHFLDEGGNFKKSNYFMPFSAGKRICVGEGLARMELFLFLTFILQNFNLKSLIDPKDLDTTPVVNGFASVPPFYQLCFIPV
CYP2C9 inhib – blockers of cytochrome P450 2C9 activity – biochemical, luminescence, ADME assay, primary screen | P11712 | CYP2C9 Supersomes, luciferin-H conversion | inhibition, % at 5 µM | 96,000 tested, 20% active | AID 777, 2007;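 active means blocking of liver enzyme CYP2C9 beyond about 50% at 5 µM, limit read from the data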
MRP-1 activ – H69AR viability gain despite doxorubicin, primary screen, MRP-1 activator project, H69AR cells, CellTiter-Glo | viability rescue | viability increase, % at 10 µM | 140,000 tested, 0.61% active | AID 799, 2007;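 active means viability gain under doxorubicin at or above a set limit, the compound median plus 3 SD, cut at about 4.7% in these data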;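 further: MRP-1 overexpressing cells given doxorubicin 25 µM after compound pretreatment; 18-22 h compound pretreatment then 72 h with doxorubicin before readout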
CYP2C9 activ – human CYP2C9 activators, primary screen, biochemical, luminescence; recombinant CYP2C9, luciferin-H conversion; hits give high values; factor 1 = untreated enzyme, 0 = blocked; 96,000 tested, 1.4% active; Cytochrome P450 2C9 (Homo sapiens), P11712; activation factor at 5 µM; AID 1024, 2008;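 active means activation factor of 2 or more for CYP2C9 at a 5 µM dose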
CYP2C19 activ – human CYP2C19 activators, primary screen, biochemical, luminescence; Cytochrome P450 2C19 (Homo sapiens), P33261; recombinant CYP2C19, luciferin-H EGE luminescence; hits give high values; 0 = fully inhibited enzyme, 1 = untreated enzyme; activation factor at 5 µM; 96,000 tested, under 10 active; AID 1025, 2008;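 active means activation factor of at least 2 at 5 µM in the primary screen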
MRP resist rev – reversal of MRP1-mediated doxorubicin resistance, primary screen, H69AR cells, doxorubicin co-treatment. H69AR cells + 2 uM doxorubicin, CellTiter-Glo, 72 h. AID 602, 2007. 85,000 tested, 0.04% active. differential viability (reversal), % at 10 µM;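 active means viability drop by adding the cancer drug above about 55%, with treated viability meeting a 40% cutoff, limit read from the data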;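 further: larger differential means the compound sensitizes cells more to doxorubicin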
Numbers stand for hits; - = inactive; . = no result shown. Only some compounds are listed: those with a hit (about 21% of all), similar ones and a draw of the others.

SMILES	CYP2C19 inhib	CYP2C9 inhib	MRP-1 activ	CYP2C9 activ	CYP2C19 activ	MRP resist rev
COc1ccc(C)cc1NS(=O)(=O)c1ccc(NS(=O)(=O)c2ccc(NC(C)=O)cc2)cc1	62.5	66.5	-	-	-	-
COc1ccc(Cl)cc1NS(=O)(=O)c1ccc(OC)c(OC)c1	.	.	-	.	.	-
O=C(COC(=O)C12CC3CC(CC(C3)C1)C2)NC12CC3CC(CC(C3)C1)C2	-	-	-	-	-	-
O=C(COc1ccc2oc(-c3ccccc3)cc(=O)c2c1)NCc1ccco1	-	58	-	-	-	-
Cc1ccc(CN(c2ccc(C(=O)N3CCCC3)cc2)S(C)(=O)=O)cc1	-	-	-	-	-	-
COc1ccc(NC(=O)C(=O)N/N=C/c2cc(C)n(-c3cccc(Cl)c3Cl)c2C)c(OC)c1	72	-	5.3	-	-	.
Cc1ccccc1N(CC(=O)N/N=C/c1ccc(F)cc1)C(=O)c1ccccc1	80.3	94.6	-	-	-	.
O=C1c2ccccc2C(Nc2cccc(C(F)(F)F)c2)N1Cc1ccco1 (configuration not stated)	67.9	60.0	-	-	-	-
O=C(NCCNC(=O)c1cc(OCC(F)(F)F)ccc1OCC(F)(F)F)Nc1ccccc1	-	56.7	-	-	-	.
Cc1cc(C)n(-c2ccc(C(=O)OCc3ccccc3)cc2)n1	.	.	-	.	.	.
O=C(NCc1cccnc1)c1sc2ccccc2c1Cl	88	-	-	-	-	.
Cc1coc2cc3oc(=O)cc(C)c3cc12	.	.	-	.	.	.
CC(=O)NCCc1csc(-c2ccccc2)n1	.	.	-	.	.	-
Cc1cc(C(=O)CSc2nnnn2C)c(C)n1CCc1ccc(Cl)cc1	-	-	-	-	-	-
COc1ccccc1CNC(=O)C1CC(c2ccccc2[N+](=O)[O-])=NO1 (configuration not stated)	-	-	-	2.8	-	.
COCc1cc(=O)[nH]c(/N=C(\N)Nc2ccccc2C)n1	-	-	-	-	-	-
Cc1ccc(C(=O)Nc2cccc(N(C)S(C)(=O)=O)c2)cc1S(=O)(=O)Nc1ccccc1	-	71.7	-	-	-	.
COc1ccc(OC)c(/C(O)=C/C(=O)C(=O)Nc2ccccc2OC)c1	-	-	-	-	-	-
COc1ccccc1C1CN(c2ccc(F)cc2F)N=C1c1cccs1 (configuration not stated)	69.9	91.2	-	-	-	-
O=C(CSc1ccc2c(c1)OCCO2)Nc1ncc(Cl)cc1Cl	76	82	-	-	-	-
CCN(CC)C(=O)CN(c1ccc(Cl)cc1)S(=O)(=O)c1ccccc1	68	-	-	-	-	-
COCn1ccnc1C(O)(c1ccc(OC)cc1)c1ccc(OC)cc1	.	.	-	.	.	.
O=C(NC1(C(F)(F)F)NC(=O)N(c2ccc(F)cc2)C1=O)c1ccncc1 (configuration not stated)	.	.	-	.	.	.
CCCNC(=O)c1ccc2c(c1)ncn2-c1ccccc1OC	-	-	-	-	-	-
N#Cc1c(-c2ccccc2)cc(-c2ccccc2)nc1Br	.	.	-	.	.	.
SMILES	CYP2C19 inhib	CYP2C9 inhib	MRP-1 activ	CYP2C9 activ	CYP2C19 activ	MRP resist rev
CCN(CC(=O)Nc1cc(C)nn1-c1nc(C)cc(C)n1)Cc1ccccc1	69.2	82.7	-	-	-	-
O=C(NCc1cccs1)c1cc(-c2ccccc2)nc2ccccc12	.	.	-	.	.	.
Cc1cc(C(=O)CSc2nnc(N)s2)c(C)n1Cc1cccs1	.	.	-	.	.	.
CCOc1cc(C)nc(N2CCN(C3CCCCC3)CC2)n1	62	-	-	-	-	-
CCOC(=O)CN(C(=O)Cn1nnc2ccccc21)C(C(=O)NCCOC)c1ccccc1C (configuration not stated)	-	-	-	-	-	-
COc1ccc(-c2cc(-c3ccccc3)c(C#N)c(S(C)=O)n2)cc1 (configuration not stated)	-	68	-	-	-	-
